Pf growth 48h: P. falciparum growth inhibition at 48 hours (one generation); P. falciparum luciferase growth in erythrocytes, 48 h; Potency, µM (doses to about 28.7 µM), inactives show at the highest dose activity change, negative = inhibition, usual class: inhibitors; 310,000 tested, 5.9% active; AID 504832
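A one-generation exposure of luciferase-tagged malaria parasites in RPMI 1640/Albumax erythrocyte culture, 37 C and 5% CO2. Inhibition is inferred from decreased luminescence after adding detection reagent.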
AmpC no deterg: inhibitors of E. coli AmpC beta-lactamase without detergent; P00811; Potency, µM (top dose mostly 57.1 µM), without a hit: top-dose activity change, negative = inhibition, hits mostly inhibitors; AmpC nitrocefin hydrolysis, absorbance 480 nm, 0.0001% Triton; 330,000 tested, 0.52% active;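 note: plate controls were no compound for no effect and no enzyme for full effect; nearly all actives have a fitted effect of over 20% in size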
Target sequence (P00811 whole entry, looked up): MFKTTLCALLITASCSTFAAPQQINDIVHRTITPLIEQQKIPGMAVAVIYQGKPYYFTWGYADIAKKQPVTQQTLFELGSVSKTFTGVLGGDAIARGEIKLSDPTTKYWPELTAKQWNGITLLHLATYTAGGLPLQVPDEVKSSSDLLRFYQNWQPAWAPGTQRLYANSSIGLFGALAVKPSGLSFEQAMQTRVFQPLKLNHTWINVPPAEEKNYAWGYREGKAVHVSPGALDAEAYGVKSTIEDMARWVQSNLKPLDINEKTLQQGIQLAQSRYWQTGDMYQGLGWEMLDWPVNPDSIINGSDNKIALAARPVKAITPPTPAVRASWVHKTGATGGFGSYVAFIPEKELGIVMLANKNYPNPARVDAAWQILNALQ
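20 mM phosphate pH 7.0 + 0.01% (detergent screen) or 0.0001% Triton X-100; 5.3 nM AmpC reagent; cpd preinc 15 min RT; nitrocefin (800 uM stock) to start; A480 q20 s × 4 min; Activity was normalised to no-enzyme and no-compound control wells.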
Pf growth 96h: P. falciparum growth inhibition at 96 hour, primary screen for plastid delayed-death inhibitors | Potency, µM (doses to about 28.7 µM), for inactives: at the top dose activity change, negative = inhibition, hits mostly inhibitors | 320,000 tested, 6.9% active | P. falciparum luciferase reporter growth, 96 h
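Compounds incubated with erythrocytes infected by luciferase-expressing P. falciparum (2% hematocrit, 0.05% parasitemia final) for 96 hours, 37 C in 5% CO2. Growth inhibition scored as decreased luciferase luminescence.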
AmpC inh detg: AmpC beta-lactamase inhibition with detergent present; P00811; AmpC hydrolysis of nitrocefin, absorbance 480 nm, 0.01% Triton; Potency, µM (series often up to 114 µM), for the others: at the highest dose activity change, negative = inhibition, most hits filed as inhibitors; 370,000 tested, 0.041% active; AID 485294;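 note: 0% = no-compound wells and -100% = no-enzyme wells; nearly all actives have a fitted effect of over 25% in size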
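20 mM phosphate pH 7.0 + 0.01% (detergent screen) or 0.0001% Triton X-100; 5.3 nM AmpC reagent; cpd preinc 15 min RT; nitrocefin (800 uM stock) to start; A480 q20 s × 4 min; Activity was normalised to no-enzyme and no-compound control wells.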
HCV inh: inhibitors of hepatitis C virus infection | Huh7.5.1 HCVcc-Cre infection, luciferase reporter, 44 h | Potency, µM (series often up to 41.8 µM), without a hit: top-dose activity change, negative = inhibition, most hits filed as inhibitors | 340,000 tested, 3.4% active | AID 651820
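Luciferase read-out (15 sec integration) after a 15 min room-temperature substrate step quantifies HCVcc-Cre infection. Cells, 1,000 per well, had compound added 4 h post-plating, then virus at ~0.5 moi, and were cultured 44 h.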
AMA1 RON2 block: disrupts binding of P. falciparum AMA1 to RON2 | AID 720542 | Potency, µM (highest dose often 58.2 µM), for inactives: at the top dose activity change, negative = inhibition, most hits filed as inhibitors | 360,000 tested, 0.2% active | AlphaScreen AMA1-biotinylated RON2 peptide binding;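 note: 0% = vehicle wells and -100% = peptide control; nearly all actives have a fitted effect of over 45% in size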
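AMA1 (3D7) with his tag at 25 nM final met compounds first, then biotinylated RON2 peptide at 25 nM; detection used donor plus acceptor beads, 10 µg/mL apiece, read by AlphaScreen after 30 min at room temperature.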
* hit, by the source's call; u = inconclusive; x = no result shown; [ ] = another dose, or the depositor's remark. Rows were chosen to be rich in hits. Some 11% of all compounds tested hit in one or more screens of this group. Calls come from the whole dose curve; as a rule, active = well fitted curve in the direction sought with a large enough effect; inconclusive = small, poorly fitted or top-dose-only effect, or another doubt; inactive = no such curve, though single readings can be large; an effect the other way counts as inactive or inconclusive. Unless noted, % is set by controls: 0 for no effect and ±100 for the full control effect; potency is the fitted concentration of half-maximal effect.

SMILES | Pf growth 48h | AmpC no deterg | Pf growth 96h | AmpC inh detg | HCV inh | AMA1 RON2 block
CCOc1ccc(CC(=O)Nc2c(C(=O)Nc3ccccc3)oc3ccccc23)cc1OCC | -1.4% | -13.1% | 0.928µM* | u | -10.0% | -4.7%
O=C(CN1CC(c2ccccc2)CC1=O)NCc1ccc(F)cc1 (centres undefined) | 20.6% | -14.8% | 4.15µM* | -12.2% | 0.3%[8.37 µM] | 0.0%
COC(=O)C1=C(c2cccc(C#N)c2)C[C@@H]2CC[C@H]1N2C(=O)NCc1cc(C)oc1C(F)(F)F | 11.7µM* | 50.7% | u | 5.0% | u | 4.8%
Cc1nn(C)c(C)c1CN(Cc1nc(CCC(C)C)no1)C(C)C | u | 97.7% | 38.9% | 6.0% | 1µM* | -0.7%
COc1ccc(-c2c(C)nn3c(C(F)(F)F)cc(-c4ccccc4)nc23)cc1OC | x | x | x | 1.6% | x | x
Cc1ccc(CNc2nc(C)nc3sc4c(c23)CCC4)cc1 | -23.7% | -7.0% | u | -1.8% | x | -1.5%
O=C(CN1C(=O)COc2ccc(S(=O)(=O)N3CCOCC3)cc21)N1CCN(c2ccc(Cl)cc2)CC1 | x | x | x | 2.6% | x | x
CCOC(=O)c1cn(CC2CC2)c2cc(F)c(F)cc2c1=O | -18.4% | -6.8% | u | 0.0% | 14.1µM* | -4.0%
O=C(CNc1cc([N+](=O)[O-])ccc1NCCO)Nc1cccc(S(=O)(=O)N2CCCCC2)c1 | u | -20.5% | -29.3% | -1.7% | u | -5.7%
O=C(O)[C@H](Cc1ccccc1)Nc1ccc([N+](=O)[O-])cn1 | 19.9% | -19.9% | 38.0% | -2.3% | 3.0% | 15.7%
CCOc1ccc(CC(=O)Nc2c(C(N)=O)oc3ccc(Br)cc23)cc1OCC | x | -11.2% | 11.7µM* | -11.9% | 1.3% | 7.6%
O=C(Nc1cc(S(=O)(=O)N2CCCCCC2)ccc1OCC(F)(F)F)C1CCC1 | -19.3% | -22.2% | -15.5% | -1.3% | -2.9% | 17.9%
CCC(C)NC(=O)c1c(N)n(CC2CCCO2)c2nc3ccccc3nc12 (centres undefined) | 11.7µM* | 225.6% | 13.1µM* | -16.5% | -7.7% | 58.8%
COc1cc(NC(=O)CCc2c(C)nn(-c3ccc4nnc(C)n4n3)c2C)cc(OC)c1OC | x | x | x | 1.7% | x | x
CC(=O)/C(=N\Nc1ccccc1)Sc1nnc(-c2ccccc2)n1-c1ccccc1 | -27.1% | -21.1% | u | -6.3% | -18.5% | 21.4%
O=c1c2ccccc2nc(-c2ccc(Cl)cc2)n1CCCOc1ccccc1F | x | x | x | -4.1% | x | x
COc1ccc(C2(C(=O)c3ccccc3)C(=O)c3ccccc3C2=O)cc1 | u | -3.7% | 23.6% | -5.5% | 3.55µM* | -19.6%
CCN(Cc1ccccc1)S(=O)(=O)c1ccc(C(=O)N(CCCN(C)C)c2nc3cc(OC)ccc3s2)cc1 | 8.6% | 172.4% | 21.7% | -20.3% | 25.1µM* | u
Cc1nn2c(NCCOCCO)c3c(nc2c1-c1ccccc1)CCCC3 | -2.9% | 140.0% | u | -9.1% | 11.2µM* | 1.1%
Cc1ccc(C(C[N+](=O)[O-])Sc2ccc(N)cc2)cc1 (centres undefined) | u | -41.7% | 11.7µM* | u | u | -5.0%
CC(C)C(NC(=O)c1ccccc1NC(=O)c1ccccc1)C(=O)NNC(=O)c1ccncc1 (centres undefined) | u | 25.3% | u | 1.9% | -9.0% | 129.9%
COc1cccc(C(=O)/C=C2\Sc3ccccc3N2C)c1 | 198.8% | -24.9% | 11.8% | -10.2% | -29.4% | 10.9%
CCc1cccc(N2C(=O)CS(=O)(=O)C23C(=O)N(Cc2ccccc2)c2ccc(C)cc23)c1 (centres undefined) | x | x | x | 16.4% | x | x
CCCCn1c(C)cc2c(c1=O)[C@H]1O[C@](CCCC)(Cc3c1ccc1ccccc31)O2 | -19.9%[5.75 µM] | -32.1%[11.4 µM] | 6.1%[5.75 µM] | -10.2%[22.9 µM] | x | x
N#Cc1ccccc1-c1csc(N2CCC(C(N)=O)CC2)n1 | 9.3% | x | 7.1% | x | x | x
SMILES | Pf growth 48h | AmpC no deterg | Pf growth 96h | AmpC inh detg | HCV inh | AMA1 RON2 block
COc1ccc(N2CCN(C(=O)C(C)n3nc(C)c4sc5ccccc5c4c3=O)CC2)cc1 (centres undefined) | x | x | x | 17.1% | x | x
CC(=O)C(N=Nc1ccccc1)(Sc1nnc(-c2ccccc2)n1-c1ccccc1)C(C)=O | u | 23.5% | 11.7µM* | -10.9% | u | -23.4%
C=CCN(CC=C)C(=S)NC(=O)c1ccc(-c2ccccc2)cc1 | x | -45.2% | 7.38µM* | -5.5% | u | 4.7%
S=C(NCCc1ccccc1)Nc1ccc(Nc2ccccc2)cc1 | u | -2.2% | -3.0% | 1.6% | 11.2µM* | -23.5%
COC(=O)C1=C(CN2CCSCC2)NC(=O)NC1c1cc(C)ccc1C (centres undefined) | u | -6.7% | 29.1% | -0.4% | 16.5% | 3.5%
Cc1ccc(C2CC(c3cccs3)=NN2C(=O)CSC2=NCCS2)cc1 (centres undefined) | 10.4µM* | -7.6% | 11.7µM* | -13.2% | u | -8.4%
COc1ccccc1CNC(=O)CCC1N=C2c3ccccc3N=C(SCc3cccc(Cl)c3)N2C1=O (centres undefined) | x | x | x | 7.4% | x | x
CC[n+]1ccc(/C=C2\Sc3ccccc3N2CCCS(=O)(=O)[O-])c2ccccc21 | 1.9% | -18.7% | 6.3% | -0.1% | 8.5% | 12.8%
CC1Oc2cc3oc4c(O)c5c(cc4c(=O)c3c(O)c2C1(C)C)C=CC(C)(C)O5 (centres undefined) | x | x | x | x | 5.01µM* | -14.6%
Cc1c(C=O)c2ccccc2n1CCOc1ccccc1F | u | 31.1% | 8.28µM* | -12.0% | u | -2.8%
Cc1cc(NC(=O)CSCC(=O)Nc2ccccc2N2CCCCC2)no1 | 13.1µM* | -12.6% | u | -2.2% | -2.4% | -13.7%
C=CCNC(=O)c1c(N)n(Cc2ccco2)c2nc3ccccc3nc12 | 30.3% | 17.3% | 35.0% | -17.1% | -25.7% | 80.3%
CCC(C)Nc1c2c(nc3c(-c4ccccc4)c(C)nn13)CCC2 (centres undefined) | u | 29.8% | u | -16.1% | 2.24µM* | 19.6%
CCn1cc2c(n1)-c1c(oc(C(=O)Nc3ccc(Br)cc3F)c1C)CC2 | x | x | x | -3.1% | x | x
O=C(CCCCn1c(=O)c2ccccc2n(Cc2cccc(Cl)c2)c1=O)NCc1ccc2c(c1)OCO2 | x | x | x | 0.1% | x | x
O=C(CCS(=O)(=O)c1ccc(Br)cc1)Nc1ccc2c(c1)OCO2 | 0.6% | -13.0% | 0.465µM* | -2.3% | 3.9% | 13.9%

From PubChem
